# Measured values reported in the OligoGym collection.
# Target: GLIS2
# Assay: pooled miR-30 sensor sort-seq; sequence = guide strand
# Details: shRNA
# Note: reference of the scale not given here.
row,Sequence,sensor-assay potency score (higher = more potent)
1,TAGAAAGGCACTTAGAACCTGT,0.24
2,TTTTTTTAAAACTCTATGCTAA,-0.424
3,TTGGAATAGCGCTTGTTGCAGC,-0.438
4,ATCGTTGACATGGTCCACCAGG,-0.948
5,TTTCACAGAAGAGTTTCCGTTC,0.4
6,TTTATAAACTTCCTCTCCCATG,-1.13
7,TATTGTTATAGTCATTAGCTTA,-0.656
8,TAAAACTCTATGCTAACAGCAA,-0.574
9,TGGATGAGCATCTTGTACCTGG,-0.352
10,TTCTCGTTGGTGTGTGTGCGGA,-0.632
11,ATAGTCATTAGCTTATCTCTTT,-0.353
12,TAGTCATTAGCTTATCTCTTTT,-1.29

# Target: GLP1R
# Assay: as above
# Details: shRNA
row,Sequence,sensor-assay potency score (higher = more potent)
1,TTCCTTGCACATCACATGCCTC,-0.533
2,ATGAGCAGAAACACCAGGCGGC,-0.579
3,TTTTGCAGCCACGAACTCCTTG,0.187
4,TAGTTCATGTTGGAGTTCCTGG,-0.642
5,TATCCTATTATTTTCCTTGCAC,0.182
6,TTGATGTCTGTCTTGCACATGA,-0.0737
7,TTGCAGAACAAGTCTGTGGCAG,0.187
8,TTATATCCTATTATTTTCCTTG,-0.237
9,TTCAGGTGGATGTAGTTCCTGG,-0.141
10,TTTGATGTCTGTCTTGCACATG,-0.835
11,TTGGAGTTCCTGGTCCAGCAGC,-1.12
12,TTGATGAAGACGGACAATGCTC,-0.64

# Target: GLRA3
# Assay: as above
# Details: shRNA
row,Sequence,sensor-assay potency score (higher = more potent)
1,TAACATATAAACACATTGGCAG,-0.00869
2,TTCTTCTTTCAACAGAAACTGG,-0.833
3,TAGCATTGAATTACAAATCAAG,-1.08
4,TAGCTTTGACATATGAAACTTT,-0.212
5,TTATTCTTTCTCTTTCGTCGAA,0.181
6,TTCGAGATCTTGCACTGTCTGT,-0.307
7,TAGGCTGTGAAGCTGAATCGGC,-0.0399
8,TTGCTTGTAGACATGGTCCCAT,0.533
9,TATACATGTTTGTACATCCATG,-1.26
10,TTGCATGTGACATTAACTGGAG,-0.491
11,TGACTTTGCATAGCTAACCAAA,-1.29
12,TATTCTTTCTCTTTCGTCGAAA,-0.712

# Target: GNAQ
# Assay: as above
# Details: shRNA
row,Sequence,sensor-assay potency score (higher = more potent)
1,TTGTATGGGATCTTGAGTGTGT,0.798
2,TTTAAGAACAGAATAACCGAGG,-0.0655
3,TCTAAGCACATCTTGTTGCGTA,0.35
4,TATCTTCATCAGAGTATCCTGA,-0.164
